Measurements: PubChem BioAssay (NCI)
This is part of a sample that, as a whole, favours compounds with a hit. Of some 79,000 tested, about 15% had one in any assay. Values without a mark were called inactive. Calls of active or inactive are those of the source. Cut-off read from the data, not from the text of the source: active = growth inhibition above about 70%; inactive = the rest.

Test: NCI Yeast Anticancer Drug Screen. Data for the mec2-1 strain (AID 157)
Conditions: S. cerevisiae mec2-1 strain, at 5.0 µM (retest, dose inferred, filed as 0.5), active compounds read high
How it was run: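 Using mec2-1 yeast: add compound, measure growth, express inhibition versus vehicle-treated cultures.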

Compound	growth inhibition
Oc1ccccc1N=CC1CCCCC1	-27%
CC(O[Si](c1ccccc1)(c1ccccc1)C(C)(C)C)[C@H](NC(=O)OC(C)(C)C)C(=O)O[Si](c1ccccc1)(c1ccccc1)C(C)(C)C (some centres not stated)	88% (active)
Cn1c(=O)c2c3oc(=O)cc(O)c3c(=O)n3c4ccccc4n(c1=O)c23	29%
CCCCCCCCCCCCCCC(O)C(=O)O (configuration not stated)	-2%
O=[N+]([O-])c1cc(I)cc(/C=N/NS(=O)(=O)c2ccc(F)cc2)c1O	12%
CCC/C=C1/OC(=O)C2=C[C@H]3CC[C@]21[C@]1(OC(=O)C2=C1CCC=C2)[C@H]3CCC	14%
C=C(CC)C[C@@H]1C[C@]2(C(=O)OC)c3[nH]c4ccccc4c3CCN2C1=O	0%
Cc1ccc(N2C(=O)C(Cl)=C(Cl)C2=O)cc1	12%
COc1cc2c(cc1O)CCCCC2	3%
CC(C)Cc1cc(O)cc2ccccc12	5%
CCN(CC)Cc1cc(Nc2c3ccccc3nc3c4ccccc4n(C)c23)ccc1O	2%
CC(=O)Nc1ccc(-c2csc(Nc3ccnc4cc(Cl)ccc34)n2)cc1	-4%
NNc1ccccc1F	-32%
O=C(O)C1(Cc2ccc3c(c2)CCC3)Cc2ccccc2C1=O (configuration not stated)	-6%
c1cc2cc(Cc3ccc4[nH]ccc4c3)ccc2[nH]1	21%
COc1cc(C(c2cc3c(cc2O)OCO3)N2CCOCC2)ccc1O (configuration not stated)	-4%
Cc1c(N)nc(C2CC(=O)N2CC(N)C(N)=O)nc1C(=O)NC(C(=O)NC(C)C(O)C(C)C(=O)NC(C(=O)NCCc1nc(-c2nc(C(=O)NCCNCC(C)O)cs2)cs1)C(C)O)C(OC1OC(CO)C(O)C(O)C1OC1OC(CO)C(O)C(OC(N)=O)C1O)c1cnc[nH]1 (configuration not stated)	82% (active)
